# Results filed as inconclusive are left out. Activity calls are given as the source filed them. Unless noted, calls come from the whole dose curve.
# Columns and labels:
# [1] = target: Bile acid receptor (Homo sapiens) (UniProt Q96RI1); test: qHTS assay for small molecule antagonists of farnesoid X receptor signaling (AID 588526); note: potency is the fitted concentration of half-maximal effect
# Outline: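 Antagonist mode: titrated compounds tested against chenodeoxycholic acid stimulation (normalized to 50 uM CDCA and DMSO) in GeneBLAzer HEK293T cells for 16 h. Beta-lactamase read by CCF4 fluorescence; IC50 from Hill fits.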
# [2] = target: Bile acid receptor (Homo sapiens) (UniProt Q96RI1); test: qHTS assay for small molecule agonists of farnesoid X receptor signaling (AID 588527); details: HEK293T FXR-UAS-bla, beta-lactamase ratio, 16 h; activation: stronger effect = higher value;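 note: series mostly up to about 77 µM; 0% = vehicle basal and 100% = reference agonist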
# Outline: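 Read-out: beta-lactamase reporter fluorescence with CCF4 substrate in GeneBLAzer FXR-UAS-bla HEK293T cells, after 16 h compound exposure at 37 C. Response scaled between DMSO basal (0%) and chenodeoxycholic acid at 100 uM (100%).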
# [3] = target: Glucocorticoid receptor (Homo sapiens) (UniProt P04150); test: qHTS assay for small molecule agonists of glucocorticoid receptor signaling (AID 588532; active = well fitted curve in the direction sought with a large enough effect in the signal ratio, with a control signal flat; the % refers to the signal ratio;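 note: 100% = dexamethasone at 0.1 µM and 0% = DMSO only wells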); details: HeLa MMTV-bla, beta-lactamase ratio, agonist, 18 h; activation: stronger effect = higher value, percent of dexamethasone control, DMSO zero
# Outline: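 Cells were plated and rested 3-5 h at 37 C, compounds were added in titration and incubated 18 h, then CCF4 substrate was loaded for 2 h at RT before reading blue/green fluorescence. EC50 came from Hill-equation fitting.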
# [4] = target: Glucocorticoid receptor (Homo sapiens) (UniProt P04150); test: qHTS assay for small molecule antagonists of glucocorticoid receptor signaling (AID 588533; active = well fitted inhibition curve with a large enough effect in the signal ratio, with a control signal flat, not every such curve was filed as active; the % refers to the signal ratio; note: % is set by controls: 0 for no effect and ±100 for the full control effect)
# Outline: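 Antagonist-mode qHTS: compound titrations added to GRE-bla HeLa cells, then dexamethasone 2 nM final; 18 h, 37 C. CCF4 FRET fluorescence normalized to dexamethasone and DMSO; IC50 from Hill fit.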
# [5] = target: Peroxisome proliferator-activated receptor delta (Homo sapiens) (UniProt Q03181); test: qHTS assay for small molecule agonists of peroxisome proliferator-activated receptor delta signaling (AID 588534);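 note: 0% = DMSO basal wells and 100% = positive control agonist at 10 µM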
# Outline: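 Titration series tested in agonist mode on beta-lactamase reporter cells; 18 hrs at 37 C after a 5 hr pre-incubation. Readout: CCF4 fluorescence, 2 hrs RT. Hill equation gives EC50 and maximal response.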
# [6] = qHTS assay for small molecule antagonists of peroxisome proliferator-activated receptor delta signaling (AID 588535; active = well fitted inhibition curve with a large enough effect in the signal ratio, with a control signal flat, not every such curve was filed as active; the % refers to the signal ratio;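 for max response: cells co-treated with a PPAR-delta agonist as stimulator during compound exposure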); details: HEK293T PPARd-UAS-bla, beta-lactamase FRET ratio, 18 h; 460 nm channel
# Outline: (§1)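 Beta-lactamase reporter read-out (405 nm excitation, 460/530 nm emission) after CCF4 loading for 2 hrs at RT. HEK293T PPAR-delta-UAS-bla cells, 2% charcoal/dextran FBS, compounds for 18 hrs at 37 C. Hill fit gave IC50 and efficacy.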
# [7] = target: Peroxisome proliferator-activated receptor delta (Homo sapiens) (UniProt Q03181); test: as above
# Outline: as §1
# [8] = target: Peroxisome proliferator-activated receptor gamma (Homo sapiens) (UniProt P37231); test: qHTS assay for small molecule agonists of peroxisome proliferator-activated receptor gamma signaling (AID 588536; active = well fitted curve in the direction sought with a large enough effect in the signal ratio, with a control signal flat, not every such curve was filed as active; the % refers to the signal ratio;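 note: 0% = DMSO basal wells and 100% = rosiglitazone at 2 µM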)
# Outline: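 Beta-lactamase reporter read-out: CCF4 fluorescence (ex 405, em 460/530 nm) after 2 h at RT. HEK293 GeneBLAzer cells were treated for 16 h at 37 C. Hill fits gave EC50 and efficacy versus 2 uM rosiglitazone (100%) and DMSO (0%).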
# [9] = target: Peroxisome proliferator-activated receptor gamma (Homo sapiens) (UniProt P37231); test: qHTS assay for small molecule antagonists of peroxisome proliferator-activated receptor gamma signaling (AID 588537; active = well fitted inhibition curve with a large enough effect in the signal ratio, with a control signal flat, not every such curve was filed as active; the % refers to the signal ratio;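 note: reporter cells co-stimulated with 50 nM rosiglitazone agonist during compound treatment; % of control where 0% means no effect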)
# Outline: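 Read-out: CCF4 fluorescence (ex 405, em 460/530 nm) after 2 h at RT. Cells were HEK293 carrying a UAS-bla reporter and treated 16 h at 37 C with compound plus rosiglitazone (50 nM final). Normalized to rosiglitazone and DMSO.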
# [10] = target: Vitamin D3 receptor (Homo sapiens) (UniProt P11473); test: qHTS assay for small molecule antagonists of vitamin D receptor signaling (AID 588541);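 note: receptor activated by calcitriol during compound treatment; series mostly up to about 77 µM; % is set by controls: 0 for no effect and ±100 for the full control effect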
# Outline: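 VDR-UAS-bla HEK293T cells in 2% charcoal-stripped FBS were stimulated with 1-alpha,25-dihydroxyvitamin D3 (3 nM final) plus compound for 16 h at 37 C. The beta-lactamase CCF4 readout was normalized to 50 nM agonist and DMSO, and Hill fits gave IC50.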
# [11] = qHTS assay for small molecule agonists of retinoid X receptor alpha signaling (AID 588544); details: HEK293T RXRa-UAS-bla, beta-lactamase reporter, 18 h; 530 nm emission;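 for activation: 0% = DMSO basal wells and 100% = reference agonist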
# [12] = target: Retinoic acid receptor RXR-alpha (Homo sapiens) (UniProt P19793); test: as above
# [13] = target: Thyroid hormone receptor beta (Homo sapiens) (UniProt P10828); test: qHTS assay for small molecule agonists of thyroid hormone receptor beta signaling (AID 588545)
# Outline: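 Cells (2500/well) were seeded, incubated 4 hrs at 37 C, dosed with a compound series, incubated 18 hrs, loaded with CCF4 dye for 2 hrs at RT, then read for fluorescence. Data were scaled between DMSO (0%) and 10 nM T3 (100%).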
# [14] = qHTS assay for small molecule antagonists of retinoid X receptor alpha signaling (AID 588546; active = well fitted inhibition curve with a large enough effect in the signal ratio, with a control signal flat, not every such curve was filed as active; the % refers to the signal ratio;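 note: cells stimulated with 9-cis-retinoic acid as agonist; % is set by controls: 0 for no effect and ±100 for the full control effect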); details: HEK293T RXRa-UAS-bla, beta-lactamase ratio, antagonist mode; measured here: W530 green channel, cytotoxicity proxy
# Outline: (§2)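 Beta-lactamase reporter inhibition, read as CCF4 fluorescence ratio (ex 405, em 460/530 nm) after 2 h at RT. HEK293T UAS-bla cells, 2500/well, were stimulated with 9-cis-RA at 500 or 100 nM final alongside test compound for 18 h at 37 C.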
# [15] = target: Retinoic acid receptor RXR-alpha (Homo sapiens) (UniProt P19793); test: as above; details: HEK293T RXRa-UAS-bla, beta-lactamase ratio, antagonist mode
# Outline: as §2
# [16] = target: Thyroid hormone receptor beta (Homo sapiens) (UniProt P10828); test: qHTS assay for small molecule antagonists of thyroid hormone receptor beta signaling (AID 588547; active = well fitted inhibition curve with a large enough effect in the signal ratio, with a control signal flat, not every such curve was filed as active; the % refers to the signal ratio;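 note: cells stimulated with 0.4 nM T3 agonist during compound exposure; series mostly up to about 77 µM; % is set by controls: 0 for no effect and ±100 for the full control effect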); details: TR-UAS-bla HEK293, beta-lactamase ratio, antagonist mode, 18 h
# Outline: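 TR-UAS-bla GripTite HEK293 cells in 2% charcoal/dextran FBS medium; compounds 0.59 nM to 92 uM with T3 at 0.4nM final, 18 h at 37 C. Beta-lactamase read by CCF4 fluorescence (460/530 nm); Hill fits gave IC50 and efficacy.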
# [17] = qHTS assay for small molecule agonists of the antioxidant response element (ARE) signaling pathway (AID 651741; active = well fitted activation curve with a large enough effect in the signal ratio; the % refers to the signal ratio; note: potency is the fitted concentration of half-maximal effect; for activation: % of control where 0% means no effect)
# Outline: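 HepG2 ARE-bla reporter cells, 2,000/well; 5 h settle at 37 C/5% CO2; compound pin transfer (23 nL, DMSO); 16 h at 37 C; LiveBLAzer B/G FRET substrate, 2 h RT; fluorescence intensity read.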
# [18] = qHTS assay for environmental chemicals that activate the Aryl hydrocarbon Receptor (AhR) signaling pathway (AID 651777; active = well fitted curve in the direction sought with a large enough effect; an effect the other way counts as inactive or inconclusive; note: % of control where 0% means no effect; nearly all actives have a fitted effect of over 15% in size); details: 1A2-DRE human hepatoma cells, luciferase, 24 h; activation: stronger effect = higher value
# Outline: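 Luminescence read-out: One-Glo added for 30 min at RT after 24 hr compound treatment (37 C, 5% CO2) of human hepatoma cells expressing a DRE/CYP1A2 promoter–luciferase reporter; increased signal indicates AhR activation.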
# [19] = target: Peroxisome proliferator-activated receptor alpha (Homo sapiens) (UniProt Q07869); test: qHTS assay for small molecule agonists of the peroxisome proliferator-activated receptor alpha (PPARalpha) signaling pathway (AID 651778; active = well fitted curve in the direction sought with a large enough effect; an effect the other way counts as inactive or inconclusive; note: % of control where 0% means no effect); details: PathHunter PPARalpha complementation, chemiluminescence, 6 h; max response: stronger effect = higher value
# Outline: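 Enzyme-fragment complementation assay in which ligand-bound PPARalpha translocates and forms an active enzyme that generates chemiluminescence. Cells were plated overnight, exposed to compound for 6 hr at 37 C, and then given detection reagent for 60 min at room temperature.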
# [20] = qHTS assay for small molecule agonists of the antioxidant response element (ARE) signaling pathway measured by Nrf2-dependant transcriptional activity (AID 720636; active = well fitted curve in the direction sought with a large enough effect in the repeat runs; an effect the other way counts as inactive or inconclusive;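 note: HepG2 cells with an ARE-driven luciferase reporter; % of control where 0% means no effect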)
# Outline: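 HepG2 ARE-luc reporter line, 1% dialyzed FBS; 6 hr attachment at 37 C, compound pinned in, 16 hr at 37 C/5% CO2; ONE-Glo, 30 min RT, luminescence read.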
# [21] = qHTS assay for small molecule agonists of the antioxidant response element (ARE) signaling pathway measured by Nrf2-dependant transcriptional activity - cell viability counter screen (AID 720653; active = well fitted curve in the direction sought with a large enough effect in the repeat runs; an effect the other way counts as inactive or inconclusive; note: % is set by controls: 0 for no effect and ±100 for the full control effect); details: ARE-bla HepG2 viability, CellTiter-Glo ATP luminescence, 16 h; max response: stronger effect = lower value
# Outline: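 ARE-bla HepG2 cells treated with compounds for 16 h at 37C; this counter screen measures viability as intracellular ATP by CellTiter-Glo luminescence after 30 min at room temperature.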
# [22] = qHTS assay for cell viability of HEK293 cells (AID 743288; active = well fitted curve in the direction sought with a large enough effect; an effect the other way counts as inactive or inconclusive; note: % is set by controls: 0 for no effect and ±100 for the full control effect; nearly all actives have a fitted effect of over 50% in size); details: ATP luminescence (CellTiter-Glo), 18 h; max response: stronger effect = lower value
# Outline: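 Viable-cell counts were inferred from luciferase-based ATP content in HEK293 cells seeded at 2,000/well, pre-incubated ≥5 h, then dosed with DMSO-solubilised compounds for 18 h at 37 C.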
# [23] = qHTS assay for cell viability of the p53RE-bla HCT-116 cell line (AID 743292; active = well fitted curve in the direction sought with a large enough effect; an effect the other way counts as inactive or inconclusive; note: % is set by controls: 0 for no effect and ±100 for the full control effect; nearly all actives have a fitted effect of over 55% in size)
# Outline: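 Luminescent ATP quantitation (CellTiter-Glo) served as the viability read-out; reagent was added after 16 h compound exposure at 37 C and read after 30 min at room temperature. Cells: p53RE-bla HCT-116, 4,000 per well.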
# [24] = target: Nuclear receptor subfamily 1 group I member 2 (Rattus norvegicus) (UniProt Q9R1A7); test: qHTS assay for small molecule activators of the rat pregnane X receptor (rPXR) signaling pathway (AID 651751; call rule not given here; note: 0% is about no effect); details: rPXR reporter cells, luciferase (One-Glo), 24 h
# [25] = qHTS assay for small molecule activators of the human pregnane X receptor (PXR) signaling pathway (AID 720659; call rule not given here; note: 0% is about no effect)
# [26] = target: Vitamin D3 receptor (Homo sapiens) (UniProt P11473); test: qHTS assay for small molecule agonists of vitamin D receptor signaling (AID 588543);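 note: 0% = DMSO basal and 100% = reference agonist control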
# Outline: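 Reporter cells (HEK293T, VDR-UAS-bla) were seeded in medium with 2% charcoal-stripped serum and incubated 5 h, then compounds in concentration series were added for 16 h at 37 °C. Stimulation was scaled between DMSO basal and 50 nM 1α,25-dihydroxyvitamin D3.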
# [27] = qHTS assay for small molecule activators of the nuclear factor-kappa B (NF-kB) signaling pathway (AID 651749; active = well fitted activation curve with a large enough effect in the signal ratio; the % refers to the signal ratio; note: series mostly up to about 77 µM; % of control where 0% means no effect); details: NF-kB-bla ME-180 cells, beta-lactamase FRET ratio, 16 h; activation: stronger effect = higher value
# Outline: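 NF-kB-bla ME-180 cells, 2,000/well; 23 nL compound or DMSO pinned; 16 hr, 37C/5% CO2; beta-lactamase FRET read-out.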
# Sequence of Thyroid hormone receptor beta (Homo sapiens) (P10828 whole entry, looked up): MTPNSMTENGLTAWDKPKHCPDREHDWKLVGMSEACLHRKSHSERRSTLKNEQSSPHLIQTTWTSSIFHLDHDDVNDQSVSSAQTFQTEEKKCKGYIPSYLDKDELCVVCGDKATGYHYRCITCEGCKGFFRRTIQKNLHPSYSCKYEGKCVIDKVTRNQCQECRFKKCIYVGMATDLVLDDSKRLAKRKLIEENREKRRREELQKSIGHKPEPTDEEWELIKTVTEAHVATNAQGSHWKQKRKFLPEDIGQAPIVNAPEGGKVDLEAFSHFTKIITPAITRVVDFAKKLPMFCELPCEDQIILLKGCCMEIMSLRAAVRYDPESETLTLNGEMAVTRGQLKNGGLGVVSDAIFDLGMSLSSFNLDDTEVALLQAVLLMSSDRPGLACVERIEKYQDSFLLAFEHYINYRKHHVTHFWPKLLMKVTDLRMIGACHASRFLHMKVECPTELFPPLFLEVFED
# Sequence of Bile acid receptor (Homo sapiens) (Q96RI1 whole entry, looked up): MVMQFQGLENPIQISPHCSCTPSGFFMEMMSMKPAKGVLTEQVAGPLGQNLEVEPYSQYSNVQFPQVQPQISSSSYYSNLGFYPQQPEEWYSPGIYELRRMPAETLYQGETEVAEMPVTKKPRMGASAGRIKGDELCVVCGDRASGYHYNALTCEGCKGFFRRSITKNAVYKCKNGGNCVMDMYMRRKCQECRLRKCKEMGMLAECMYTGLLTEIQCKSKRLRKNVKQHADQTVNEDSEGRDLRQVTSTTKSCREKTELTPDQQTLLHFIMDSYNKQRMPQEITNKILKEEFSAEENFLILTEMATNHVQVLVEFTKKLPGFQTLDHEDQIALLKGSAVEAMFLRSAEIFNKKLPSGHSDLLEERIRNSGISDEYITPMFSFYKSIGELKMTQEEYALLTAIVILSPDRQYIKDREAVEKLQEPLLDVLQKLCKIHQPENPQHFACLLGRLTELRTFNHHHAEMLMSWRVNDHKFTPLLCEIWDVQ
# Sequence of Glucocorticoid receptor (Homo sapiens) (P04150 whole entry, looked up): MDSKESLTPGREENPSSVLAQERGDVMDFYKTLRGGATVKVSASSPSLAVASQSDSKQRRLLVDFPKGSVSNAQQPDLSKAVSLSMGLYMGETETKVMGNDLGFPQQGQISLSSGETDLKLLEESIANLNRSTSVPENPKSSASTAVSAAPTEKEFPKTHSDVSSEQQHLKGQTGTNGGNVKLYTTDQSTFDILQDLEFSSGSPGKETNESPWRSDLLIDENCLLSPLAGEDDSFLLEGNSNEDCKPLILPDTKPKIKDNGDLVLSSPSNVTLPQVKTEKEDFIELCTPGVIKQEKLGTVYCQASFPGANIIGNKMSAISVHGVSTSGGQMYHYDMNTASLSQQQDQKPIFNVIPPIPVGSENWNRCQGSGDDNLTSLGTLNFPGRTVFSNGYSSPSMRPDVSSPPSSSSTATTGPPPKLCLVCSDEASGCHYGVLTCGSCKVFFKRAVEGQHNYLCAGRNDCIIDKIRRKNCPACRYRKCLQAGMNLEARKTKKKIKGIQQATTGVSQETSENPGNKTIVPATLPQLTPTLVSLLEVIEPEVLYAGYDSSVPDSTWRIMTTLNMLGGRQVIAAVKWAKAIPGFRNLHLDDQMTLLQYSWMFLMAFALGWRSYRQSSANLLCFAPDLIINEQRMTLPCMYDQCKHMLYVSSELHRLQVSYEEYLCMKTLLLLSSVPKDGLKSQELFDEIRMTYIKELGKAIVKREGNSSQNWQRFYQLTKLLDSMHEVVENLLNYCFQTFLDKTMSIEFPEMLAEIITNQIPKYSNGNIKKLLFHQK
# Sequence of Peroxisome proliferator-activated receptor alpha (Homo sapiens) (Q07869 whole entry, looked up, the tested form may be a part): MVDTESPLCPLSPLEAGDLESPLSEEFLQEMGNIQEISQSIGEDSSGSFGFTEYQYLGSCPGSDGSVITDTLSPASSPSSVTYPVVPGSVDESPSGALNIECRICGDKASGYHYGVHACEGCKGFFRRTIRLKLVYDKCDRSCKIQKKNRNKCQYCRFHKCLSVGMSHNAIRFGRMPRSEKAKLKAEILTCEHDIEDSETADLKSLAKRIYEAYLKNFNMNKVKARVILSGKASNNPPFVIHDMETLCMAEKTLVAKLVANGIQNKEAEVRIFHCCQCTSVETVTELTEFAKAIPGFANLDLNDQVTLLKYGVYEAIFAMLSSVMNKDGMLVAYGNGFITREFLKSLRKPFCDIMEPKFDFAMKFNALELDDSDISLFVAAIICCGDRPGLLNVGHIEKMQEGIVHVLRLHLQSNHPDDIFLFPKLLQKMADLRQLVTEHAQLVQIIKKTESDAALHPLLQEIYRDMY
# Sequence of Peroxisome proliferator-activated receptor delta (Homo sapiens) (Q03181 whole entry, looked up): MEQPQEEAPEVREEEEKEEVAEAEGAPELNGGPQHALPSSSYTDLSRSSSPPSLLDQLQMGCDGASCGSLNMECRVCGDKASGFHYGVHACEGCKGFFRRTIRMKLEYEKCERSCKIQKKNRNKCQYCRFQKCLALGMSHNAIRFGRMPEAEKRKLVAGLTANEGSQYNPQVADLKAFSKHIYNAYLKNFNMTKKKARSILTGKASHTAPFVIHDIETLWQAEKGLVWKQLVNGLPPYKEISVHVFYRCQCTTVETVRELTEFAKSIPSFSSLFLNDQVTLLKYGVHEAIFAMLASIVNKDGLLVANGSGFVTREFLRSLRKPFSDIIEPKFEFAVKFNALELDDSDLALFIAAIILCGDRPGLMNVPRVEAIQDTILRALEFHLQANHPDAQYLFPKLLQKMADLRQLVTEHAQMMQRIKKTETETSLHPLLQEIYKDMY
# Sequence of Retinoic acid receptor RXR-alpha (Homo sapiens) (P19793 whole entry, looked up): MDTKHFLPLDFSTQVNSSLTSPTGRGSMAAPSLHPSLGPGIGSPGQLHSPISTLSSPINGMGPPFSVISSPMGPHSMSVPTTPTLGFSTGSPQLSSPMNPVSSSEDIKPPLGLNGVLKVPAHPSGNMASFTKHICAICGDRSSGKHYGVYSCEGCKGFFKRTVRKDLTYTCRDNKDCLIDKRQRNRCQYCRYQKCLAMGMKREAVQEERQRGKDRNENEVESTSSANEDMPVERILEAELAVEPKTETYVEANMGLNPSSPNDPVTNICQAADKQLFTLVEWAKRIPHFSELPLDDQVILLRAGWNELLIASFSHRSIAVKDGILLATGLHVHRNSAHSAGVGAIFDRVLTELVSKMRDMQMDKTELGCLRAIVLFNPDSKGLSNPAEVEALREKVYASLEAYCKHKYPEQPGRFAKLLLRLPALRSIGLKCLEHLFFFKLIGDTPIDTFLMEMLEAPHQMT
# Sequence of Nuclear receptor subfamily 1 group I member 2 (Rattus norvegicus) (Q9R1A7 whole entry, looked up): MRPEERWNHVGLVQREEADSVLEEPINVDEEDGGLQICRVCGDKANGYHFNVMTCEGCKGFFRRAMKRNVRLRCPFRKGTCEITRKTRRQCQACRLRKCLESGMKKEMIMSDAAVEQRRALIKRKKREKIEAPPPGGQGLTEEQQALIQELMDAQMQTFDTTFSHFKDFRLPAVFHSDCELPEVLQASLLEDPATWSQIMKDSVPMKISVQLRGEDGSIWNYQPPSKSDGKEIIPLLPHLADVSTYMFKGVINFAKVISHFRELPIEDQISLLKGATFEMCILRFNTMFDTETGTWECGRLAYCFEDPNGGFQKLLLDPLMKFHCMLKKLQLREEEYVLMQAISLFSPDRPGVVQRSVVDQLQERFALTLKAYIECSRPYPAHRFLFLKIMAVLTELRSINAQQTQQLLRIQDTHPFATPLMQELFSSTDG
# Sequence of Peroxisome proliferator-activated receptor gamma (Homo sapiens) (P37231 whole entry, looked up): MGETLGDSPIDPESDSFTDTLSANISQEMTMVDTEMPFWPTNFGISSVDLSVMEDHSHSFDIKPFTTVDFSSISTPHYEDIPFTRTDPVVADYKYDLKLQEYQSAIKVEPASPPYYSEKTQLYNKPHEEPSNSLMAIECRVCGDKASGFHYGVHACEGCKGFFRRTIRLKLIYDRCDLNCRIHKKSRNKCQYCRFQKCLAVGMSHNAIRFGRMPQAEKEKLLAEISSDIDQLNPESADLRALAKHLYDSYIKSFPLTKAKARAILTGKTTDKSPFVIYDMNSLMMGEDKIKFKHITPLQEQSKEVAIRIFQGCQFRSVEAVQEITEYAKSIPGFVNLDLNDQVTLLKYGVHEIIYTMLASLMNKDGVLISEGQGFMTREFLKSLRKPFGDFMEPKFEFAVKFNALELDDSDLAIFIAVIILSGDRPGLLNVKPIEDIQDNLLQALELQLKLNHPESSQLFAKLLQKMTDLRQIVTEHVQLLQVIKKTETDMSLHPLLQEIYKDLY
# Sequence of Vitamin D3 receptor (Homo sapiens) (P11473 whole entry, looked up): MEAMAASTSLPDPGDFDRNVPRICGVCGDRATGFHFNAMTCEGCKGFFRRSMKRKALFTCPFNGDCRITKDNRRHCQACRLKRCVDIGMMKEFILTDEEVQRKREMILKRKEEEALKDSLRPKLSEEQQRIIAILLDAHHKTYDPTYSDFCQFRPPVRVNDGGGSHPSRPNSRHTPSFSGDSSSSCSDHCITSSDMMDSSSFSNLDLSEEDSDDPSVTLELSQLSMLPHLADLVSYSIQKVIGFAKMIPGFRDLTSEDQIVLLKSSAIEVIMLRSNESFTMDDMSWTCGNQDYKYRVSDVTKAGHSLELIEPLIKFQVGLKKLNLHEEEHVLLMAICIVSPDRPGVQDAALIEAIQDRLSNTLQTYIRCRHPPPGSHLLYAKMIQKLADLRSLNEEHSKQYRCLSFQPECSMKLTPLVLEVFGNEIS
smiles,measurement,setting,value
Cc1nc(N(C)C)nc(OC(=O)N(C)C)c1C,Potency,[1],inactive
same,activation,[2],2.16% (inactive)
same,activation,[3],1.95% (inactive)
same,Potency,[4],inactive
same,outcome,[5],inactive
same,max response,[6],13.1%
same,Potency,[7],inactive
same,Potency,[8],inactive
same,Potency,[9],inactive
same,Potency,[10],inactive
same,max response,[11],0.351%
same,Potency,[12],inactive
same,Potency,[13],inactive
same,max response,[14],-14.1%
same,max response,[15],5.66% (inactive)
same,activity change % (negative = inhibition),[16],-14.4% (inactive)
same,Potency,[17],inactive
same,activation,[18],-0.147% (inactive)
same,max response,[19],-0.626% (inactive)
same,Potency,[20],inactive
same,max response,[21],-25.3% (inactive)
same,max response,[22],-11.4% (inactive)
same,Potency,[23],inactive
same,max response,[24],-4.44% (inactive)
same,outcome,[25],inactive
COc1ccc(OC)c(OC)c1,activation,[2],0.0379% (inactive)
CCOC(=O)C(C)Oc1ccc(Oc2cnc3cc(Cl)ccc3n2)cc1 (stereo not given),activation,[2],-3.91% (inactive)
CCCCCCCCCCO,activation,[2],-3.92% (inactive)
O=[N+]([O-])c1ccc(O)cc1C(F)(F)F,activation,[2],-0.0736% (inactive)
Cc1cc2nc(N)sc2cc1C,activation,[2],0.811% (inactive)
CC(C)(C)C(=O)C1C(=O)c2ccccc2C1=O,activation,[2],1.07% (inactive)
CC(C)c1ccccc1,activation,[2],-3.82% (inactive)
NC(N)=S,activation,[2],-0.31% (inactive)
CCCCCCCCOc1ccc(C(=O)O)cc1,activation,[2],11.7% (inactive)
CC(C)(C)CC(C)(C)c1ccc(OCCO)cc1,activation,[2],2.48% (inactive)
CCO[Si](CCC#N)(OCC)OCC,activation,[2],0.364% (inactive)
C[Si](Cl)(Cl)[Si](C)(Cl)Cl,activation,[2],5.31% (inactive)
Cc1ccc(O)c(N)c1,activation,[2],-0.664% (inactive)
O=C/C(Cl)=C(/Cl)C(=O)O,Potency,[1],44.7 µM (active)
same,activation,[3],-13.8% (inactive)
same,outcome,[26],inactive
same,Potency,[13],inactive
same,Potency,[17],30.6 µM (active)
same,activation,[27],1.31% (inactive)
same,activation,[18],5.71% (inactive)
same,max response,[19],-1.15% (inactive)
same,max response,[21],-4.23% (inactive)
same,Potency,[23],inactive
same,max response,[24],-11.2% (inactive)
same,outcome,[25],inactive
